Screening data (PubChem)
GDH-TPI inh: GDH-TPI coupled enzyme inhibition counter-screen; GDH-TPI coupled enzyme counterscreen, NADH absorbance; inhibition, % at 4.8 µM; hit rate 1.2% among 360,000;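 also: 0% = DMSO wells and 100% = wells lacking the enzyme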
CCHFV vOTU inh: CCHFV vOTU protease inhibition; Pep-AMC fluorescence; inhibition, % at 11.5 µM; hit rate 0.55% among 370,000; also: 0% = vehicle wells with enzyme and 100% = no enzyme wells
Mtb FBA inh: Mtb fructose-bisphosphate aldolase inhibition; inhibition, % at 1 µM; hit rate 2.3% among 360,000; AID 588726; P9WQA3; purified M. tuberculosis FBA, fluorescence read-out; in the data active = inhibition above about 27%;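 also: 0% = vehicle and 100% = reference inhibitor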
DUSP3 inh: DUSP3 (human) phosphatase inhibition; recombinant VHR phosphatase, pNPP absorbance; hit rate 0.52% among 290,000; AID 1654; P51452; inhibition, % at 13.3 µM; in the data active = inhibition above about 50%
Target sequence (P51452 whole entry, looked up): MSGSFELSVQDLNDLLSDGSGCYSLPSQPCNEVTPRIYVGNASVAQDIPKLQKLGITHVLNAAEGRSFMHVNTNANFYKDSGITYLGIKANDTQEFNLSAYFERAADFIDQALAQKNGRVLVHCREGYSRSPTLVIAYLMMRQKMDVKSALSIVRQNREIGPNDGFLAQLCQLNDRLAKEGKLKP
RecA splice inh: blocks M. tuberculosis RecA intein splicing. inhibition, % (test concentration not listed). P9WHJ3. cell-free RecA intein splicing, fluorescence. hit rate 0.75% among 290,000. AID 2221; in the data active = inhibition above about 30%;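 also: 0% = vehicle wells and 100% = reference inhibitor control wells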
3CLpro inhibitor: SARS-CoV 3CLpro protease inhibition; inhibition, % at 6 µM; hit rate 0.14% among 290,000; recombinant SARS-CoV 3CLpro, quenched FRET peptide cleavage; in the data active = inhibition above about 12%
The depositor's hits bear a star; i = inactive; . = no result shown; + = active, no number. Hits are enriched below; roughly 4.7% of the tested compounds scored in any of these assays. Rule as the data show it, unless noted: active = inhibition above about 30%; inactive = the rest.

SMILES	GDH-TPI inh	CCHFV vOTU inh	Mtb FBA inh	DUSP3 inh	RecA splice inh	3CLpro inhibitor
O=C1CCCC2=C1C1(CCCC1)N=C(Nc1nc3ccccc3o1)N2	12	6	1	24	.	.
CCc1ccc(/C=C2\CN(CC)Cc3c2nc2ccccc2c3C(=O)O)cc1	44*	3	2	-4	3	-2
COC(=O)COc1cc(OCC(=O)OC)c2c(C)c(Cl)c(=O)oc2c1	9	-130	+	0	-1	-3
CCCCCc1cc(=O)oc2c(C(CCN3CCCC(C)C3)c3ccc(N(C)C)cc3)c(OC)cc(OC)c12 (stereo unspecified)	-2	.	3	-19	31*	.
O=[N+]([O-])c1cnccc1Nc1cccc(F)c1	11	15	0	3	3	-2
COc1ccc2cc3c(N)nn(C(=O)c4ccc(F)cc4)c3nc2c1	41*	13	1	25	-1	0
COc1ccc(C(CNC(=O)c2cc3ccccc3cc2OC)N2CCCC2)cc1 (stereo unspecified)	34*	-10	6	39	1	-2
COCCNC(=O)/C(C#N)=C/c1cccs1	48*	1	0	6	-1	8
CCOc1ccc(S(=O)(=O)c2ccc(C)cc2)c2c1no[n+]2[O-]	0	-3	-3	.	.	.
COc1cccc(C(=O)N[C@H](C(=O)N2CCC[C@H]2C(=O)NC2CCCC2)c2ccccc2)c1	.	-4	.	.	.	.
COCCCNC(=O)c1c(N)n(-c2ccccc2)c2nc3ccccc3nc12	13	-247	+	9	i	1
CC1CCN(C(=O)COC(=O)c2ccccc2NC(=O)c2ccco2)CC1	6	-3	1	13	3	-3
COc1cc(/C=N/N2C(=O)C3C4c5ccccc5C(c5ccccc54)C3C2=O)ccc1O (stereo unspecified)	34*	-5	1	16	1	2
N#C/C(=C\c1cccc(NC(=O)c2ccccc2Cl)c1)C(=O)NCCc1ccccc1	2	-8	-5	55*	36*	0
CCOC(=O)C1CCN(CC(=O)c2ccc(O)c(C)c2O)CC1	32*	-1	8	4	-10	4
CCOC1=C2[C@H](c3ccccc3)N(S(=O)(=O)c3ccc(C)cc3)[C@H](C(C)C)[C@H]2C(C#N)(C#N)C(C#N)(C#N)C1	.	19	.	.	.	.
Cc1ccc(S(=O)(=O)N2CCOCC2)cc1NC(=O)Cn1nc(C)c([N+](=O)[O-])c1C	2	3	4	.	1	.
c1ccc2c(c1)CCCN2c1nc2ccccc2n2cnnc12	36*	8	2	-4	-1	-1
Cc1ccc(-c2nc(C(=O)NCCCN3CCOCC3)cc3c2[nH]c2ccccc23)cc1	-4	-20	17	41	6	-6
S=C(Nc1ccc(Cl)c(Cl)c1)N1CCCC1	-7	9	-1	2	1	1
CCC(Sc1nc2ccsc2c(=O)n1Cc1ccc(C(=O)O)cc1)C(=O)Nc1cc(Cl)ccc1C (stereo unspecified)	-4	8	1	.	.	.
CCCC(=O)OCC(=O)Nc1ccc2c(c1)OCO2	-1	2	-1	2	-3	7
O=C(COC(=O)C12CC3CC(CC(C3)C1)C2)Nc1nc2c(F)c(F)c(F)cc2s1	1	-10	-4	-10	0	3
CC[n+]1c(/C=C(/C)SC)sc2ccccc21	38*	-7	2	35	8	-2
CCN(CC)CCOC(=O)c1ccc(NC(=O)/C=C/c2cccs2)cc1	25	11	-1	-1	0	-5
SMILES	GDH-TPI inh	CCHFV vOTU inh	Mtb FBA inh	DUSP3 inh	RecA splice inh	3CLpro inhibitor
CN(C)S(=O)(=O)c1ccc2nc(NC(=O)c3cccnc3)sc2c1	36*	-6	0	11	-3	-1
O=C(N/N=C/c1ccc(OC(=O)c2ccccc2)cc1)c1cccnc1	0	10	+	18	23	1
Cc1cc(C(=O)NN=Cc2cccc(O)c2)n[nH]1	.	0	.	.	.	.
CN(C)CC/C=C1\c2ccccc2Sc2ccc(Cl)cc21	4	2	5	9	4	0
O=C(/C=C/c1cccs1)Nc1ccc(S(=O)(=O)Nc2ncccn2)cc1	45*	19	2	10	3	2
CC(C)(C)c1nnc(N/N=C/c2ccccc2O)n(N)c1=O	36*	4	0	13	-7	-5
COc1ccc(C(=O)Nc2nc3ccc(S(C)(=O)=O)cc3s2)cc1	26	20	7	-4	-3	3
COC(=O)c1c(-c2ccc(OC)cc2)oc2ccccc12	18	-29	134*	24	11	1
COc1cccc(/C=N/NC(=O)c2ccc(=O)n(C)c2)c1OC	9	1	4	9	-2	1
